High-throughput results deposited in PubChem BioAssay by National Center for Advancing Translational Sciences (NCATS).
HepG2 tox = HepG2 cytotoxicity, counter-screen for TGF-b inhibitors. HepG2 CAGA-GFP viability, ATP luminescence, 18 h. Potency, µM (top dose mostly 46.1 µM), inactives show top-dose activity change, negative = cytotoxicity, most hits filed as cytotoxic. 410,000 tested, 0.76% active. AID 588856
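CellTiter-Glo luminescence gave cytotoxicity after 18 hours at 37 degrees C. The cells were HepG2 CAGA-GFP in 1% FBS DMEM, stimulated with 500 pg/mL TGF-beta after compound addition. %Activity was normalised to no-cell wells (complete cell-killing) and DMSO (no toxicity), and curves were fitted and classified.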
DT40 TDP1 CPT = DT40-hTDP1 cell growth loss with CPT; chicken DT40 Tdp1-/-;hTDP1 cells + 20 nM CPT, ATP luminescence, 48 h; Potency, µM (series often up to 46.2 µM), inactives show top-dose activity change, negative = growth inhibition, most hits filed as inhibitors; 420,000 tested, 12% active; note: % is set by controls: 0 for no effect and ±100 for the full control effect; nearly all actives have a fitted effect of over 55% in size
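Cell growth measured by CellTiter-Glo luminescence after a minimum 48 h, 37 C compound exposure with 20 nM CPT in Tdp1-knockout DT40 cells stably expressing hTDP1, seeded 400/well; qHTS titration format.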
ATXN2 expr inh = ATXN2 expression inhibition; Potency, µM (top dose mostly 57 µM), without a hit: at the highest dose activity change, negative = inhibition, usual class: inhibitors; HEK-293 ATXN2-luciferase reporter, luminescence, 24 h; 360,000 tested, 0.72% active; note: % is set by controls: 0 for no effect and ±100 for the full control effect; nearly all actives have a fitted effect of over 55% in size
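ATXN2-luciferase reporter cells (luciferase flanked by upstream and downstream ATXN2 gene portions) were treated 24 h at 37 °C with compounds at up to 57 uM. SteadyGlo luminescence gave expression; GF-AFC fluorescence gave viability.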
TDP1 cell noCPT = qHTS for Inhibitors of human tyrosyl-DNA phosphodiesterase 1 (TDP1): qHTS in cells in absence of CPT; DT40 Tdp1-/- hTDP1 cells, no CPT, ATP luminescence, 48 h; Potency, µM (doses to about 46.2 µM), for inactives: at the highest dose activity change, negative = growth inhibition, actives largely listed as inhibitors; 420,000 tested, 15% active; AID 686978, 2013; note: % is set by controls: 0 for no effect and ±100 for the full control effect; nearly all actives have a fitted effect of over 55% in size
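Growth of hTDP1-complemented DT40 Tdp1-knockout cells is measured by ATP luminescence after at least 48 hr compound exposure at 37 °C, with DMSO substituting for the 20 nM CPT used in the parallel screen.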
ATXN viability = cell viability loss in ATXN counter-screen. S2 cells (HEK-293 line with an ATXN2-luciferase reporter) viability, CellTiter-Fluor protease fluorescence, 24 h. 400,000 tested, 0.49% active. AID 651635. Potency, µM (doses to about 56.7 µM), most hits filed as cytotoxic; note: nearly all actives have a fitted effect of over 40% in size
TGFb inhibitor = blocks TGF-b signaling; Potency, µM (doses to about 46.1 µM), without a hit: at the highest dose activity, negative = inhibition, actives largely listed as inhibitors; 410,000 tested, 1.2% active; HepG2 CAGA-GFP TGF-b/SMAD3 reporter, GFP fluorescence, 18 h; TGF-beta stimulated, 500 pg/mL final; note: % is set by controls: 0 for no effect and ±100 for the full control effect; nearly all actives have a fitted effect of over 65% in size
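Using HEPG2 CAGA-GFP reporter cells at 1000 cells/well, we pinned test compounds, stimulated with recombinant TGF-beta (500 pg/mL final) and measured total well GFP after 18 h.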
An asterisk follows results filed as active. In the library only some 17% were active in any assay of this set; here they are far more common. Calls come from the whole dose curve; as a rule, active = well fitted curve in the direction sought with a large enough effect; inconclusive = small, poorly fitted or top-dose-only effect, or another doubt; inactive = no such curve, though single readings can be large; an effect the other way counts as inactive or inconclusive. Potency is the fitted concentration of half-maximal effect.

What do the screens show for `Cc1cc(C)cc(N2CCCn3c2nc2c3c(=O)n(CCN3CCOCC3)c(=O)n2C)c1`?
HepG2 tox: -1.5%; DT40 TDP1 CPT: -29.7%; ATXN2 expr inh: -4.4%; TDP1 cell noCPT: inconclusive; ATXN viability: inactive; TGFb inhibitor: -1.7%

What do the screens show for `CC1=CC(=O)C(C(C)C)=C/C1=N/OS(=O)(=O)c1ccccc1`?
HepG2 tox: -98.6%; DT40 TDP1 CPT: 0.581µM*; TDP1 cell noCPT: 0.581µM*; ATXN viability: 3.16µM*; TGFb inhibitor: 5.01µM*

How did COc1ccccc1-n1nc(-c2ccccc2)c2cnc3cc(C(F)(F)F)ccc3c21 do in these assays?
HepG2 tox: 1.7%; DT40 TDP1 CPT: 1.9%; ATXN2 expr inh: 11.1%; TDP1 cell noCPT: 4.0%; ATXN viability: inactive; TGFb inhibitor: 16.3%

Results for CCOC(=O)c1c(NC(=O)/C=C/C(=O)O)sc(C)c1-c1ccc(Cl)cc1 ?
HepG2 tox: 17.8µM*; DT40 TDP1 CPT: inconclusive; ATXN2 expr inh: inconclusive; TDP1 cell noCPT: 13µM*; ATXN viability: inconclusive; TGFb inhibitor: inconclusive

How did COc1ccc(C2=NN(CCC(=O)NCC3CCCO3)C(=O)CC2)cc1 (stereo unspecified) do in these assays?
HepG2 tox: 3.5%; DT40 TDP1 CPT: -0.9%; ATXN2 expr inh: 5.0%; TDP1 cell noCPT: 19.8%; ATXN viability: inactive; TGFb inhibitor: 4.5%

Results for COc1ccc(CN(C(=O)c2ccco2)c2ccccc2)cc1 ?
HepG2 tox: -2.4%; DT40 TDP1 CPT: inconclusive; ATXN2 expr inh: 2.0%; TDP1 cell noCPT: inconclusive; ATXN viability: inactive; TGFb inhibitor: 19.4%

How did O=C(CN1C(=O)NC2(CCCC2)C1=O)N1CCN(S(=O)(=O)c2cccc(C(F)(F)F)c2)CC1 do in these assays?
HepG2 tox: 1.6%; DT40 TDP1 CPT: 9.0%; ATXN2 expr inh: -1.4%; TDP1 cell noCPT: -9.2%; ATXN viability: inactive; TGFb inhibitor: 5.2%

What do the screens show for `CCCCC[C@H](C)N1C[C@H](COCc2ccccc2)Oc2cc(N3CC[C@@H](N(C)C)C3)ccc2S1(=O)=O`?
DT40 TDP1 CPT: inconclusive; ATXN2 expr inh: inconclusive; TDP1 cell noCPT: inconclusive; ATXN viability: 28.2µM*

What do the screens show for `O=C(Nc1cccs1)Nc1c(F)c(F)cc(F)c1F`?
HepG2 tox: 11.9%; DT40 TDP1 CPT: -11.7%; ATXN2 expr inh: -4.5%; TDP1 cell noCPT: -4.7%; ATXN viability: inconclusive; TGFb inhibitor: -13.0%

What do the screens show for `CC[C@@]1(C(=O)OC)N[C@H](CN(C)S(=O)(=O)c2ccc(-c3ccccc3)cc2)[C@@H]2C(=O)N(Cc3ccccc3)C(=O)[C@@H]21`?
HepG2 tox: 5.7%; DT40 TDP1 CPT: -14.9%; ATXN2 expr inh: 0.5%; TDP1 cell noCPT: -27.4%; ATXN viability: inactive; TGFb inhibitor: 13.5%

What do the screens show for `CN(Cc1ccccc1)C(=O)c1[nH]cnc1C(=O)Nc1ccc(Cl)cc1`?
HepG2 tox: -30.1%; DT40 TDP1 CPT: inconclusive; ATXN2 expr inh: inconclusive; TDP1 cell noCPT: 23.1µM*; ATXN viability: inconclusive; TGFb inhibitor: inconclusive

What do the screens show for `Cc1ccc(CN2C(=O)S/C(=C\c3ccccc3OCC(=O)O)C2=O)cc1`?
HepG2 tox: -19.7%; DT40 TDP1 CPT: 6.8%; TDP1 cell noCPT: 11.2%; ATXN viability: inconclusive; TGFb inhibitor: -13.2%

How did CCC(C)NC(=O)c1ccc2nc(-c3ccc(OC)c(OC)c3)c(-c3ccc(OC)c(OC)c3)nc2c1 (stereo unspecified) do in these assays?
HepG2 tox: -10.1%; DT40 TDP1 CPT: 14.6µM*; ATXN2 expr inh: -5.2%; TDP1 cell noCPT: inconclusive; ATXN viability: inactive; TGFb inhibitor: -26.3%

How did COc1ccc(-c2coc3c(C(=O)Nc4cccc(C(C)=O)c4)cccc23)c(C)c1 do in these assays?
HepG2 tox: -3.9%; DT40 TDP1 CPT: 18.4µM*; ATXN2 expr inh: inconclusive; TDP1 cell noCPT: 20.6µM*; ATXN viability: inactive; TGFb inhibitor: -0.2%

How did CCOC(=O)N1CCc2c(sc(N)c2C#N)C1 do in these assays?
HepG2 tox: -4.2%; DT40 TDP1 CPT: inconclusive; ATXN2 expr inh: 10.8%; TDP1 cell noCPT: inconclusive; ATXN viability: inactive; TGFb inhibitor: -15.2%

Results for O=C1C=CC(O)(c2cc(=O)c3c(O)cc(O)cc3o2)C=C1 ?
HepG2 tox: 15.8µM*; DT40 TDP1 CPT: 0.366µM*; ATXN2 expr inh: 7.94µM*; TDP1 cell noCPT: 0.517µM*; ATXN viability: 12.6µM*; TGFb inhibitor: 3.98µM*

How did CCSc1nnc2ccc(-c3ccc(C)cc3)nn12 do in these assays?
HepG2 tox: -33.5%; DT40 TDP1 CPT: -15.4%; TDP1 cell noCPT: inconclusive; ATXN viability: inactive; TGFb inhibitor: -25.9%

Results for CC(NC(=O)OCc1ccccc1)C(=O)NCC(=O)NC(Cc1ccc(OC(C)(C)C)cc1)C(=O)OC(C)(C)C (stereo unspecified) ?
HepG2 tox: -3.5%; DT40 TDP1 CPT: 20.6µM*; ATXN2 expr inh: -13.8%; TDP1 cell noCPT: 11.6µM*; ATXN viability: inconclusive; TGFb inhibitor: -3.1%

How did O=C(NCc1ccccn1)C1CCC(=O)N1C1CCCCC1 (stereo unspecified) do in these assays?
HepG2 tox: -7.9%; DT40 TDP1 CPT: -3.0%; ATXN2 expr inh: 0.0%; TDP1 cell noCPT: -6.2%; ATXN viability: inactive; TGFb inhibitor: 0.5%

What do the screens show for `CN(C)C(=O)C(OC(=O)c1ccc2c(c1)CCCC2)c1ccccc1` (stereo unspecified)?
HepG2 tox: -0.9%; DT40 TDP1 CPT: inconclusive; ATXN2 expr inh: -1.7%; TDP1 cell noCPT: 20.6µM*; ATXN viability: inactive; TGFb inhibitor: 0.3%

How did COc1ccc(NC(=O)CCn2nc(C)cc2C)cc1 do in these assays?
HepG2 tox: 5.5%; DT40 TDP1 CPT: 9.3%; ATXN2 expr inh: -1.1%; TDP1 cell noCPT: 0.5%; ATXN viability: inactive; TGFb inhibitor: 9.6%

How did Cc1ccc(NC(=O)c2sc(N)nc2-c2ccccc2)cc1C do in these assays?
HepG2 tox: -58.2%; DT40 TDP1 CPT: 6.5%; ATXN2 expr inh: -32.8%; TDP1 cell noCPT: inconclusive; ATXN viability: inconclusive; TGFb inhibitor: inconclusive

What do the screens show for `Cc1ccccc1-c1cccc(CN2CCc3nnc(C(C)NC(=O)c4cccnc4)n3CC2)c1` (stereo unspecified)?
DT40 TDP1 CPT: -5.1%; TDP1 cell noCPT: -5.0%; ATXN viability: inactive

What do the screens show for `COc1ccccc1NC(=O)CCCc1nnc2n(C)c(=O)c3sccc3n12`?
HepG2 tox: -1.9%; DT40 TDP1 CPT: -7.2%; ATXN2 expr inh: -10.0%; TDP1 cell noCPT: -14.7%; ATXN viability: inactive; TGFb inhibitor: -0.9%
